# Inconclusive results are not listed. A number with no mark means an inactive call. Activity calls are given as the source filed them. Calls follow the shape of the dose curve; as a rule, active = well fitted activation curve with a large enough effect; inconclusive = small, poorly fitted or top-dose-only effect; inactive = flat fitted curve, though single readings scatter.
# Target: Cellular tumor antigen p53 (Homo sapiens) (UniProt P04637)
# Test: Primary qHTS for small molecule compounds that upregulate eGFP-tagged delta133p53alpha (in C-terminal) cells. (AID 2060324);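 also: 0% = DMSO wells and 100% = 57.5 µM 5-azacytidine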
# Conditions: NCI-H358 delta133p53alpha-eGFP (C-terminal tag), GFP fluorescence imaging, 24 h; series mostly up to 57.5 µM; GFP increase (activation): at the top concentration
# Excerpt: Assay Development and Screening Technology
# National Center for Advancing Translational Sciences (NCATS),
# National Institute of Health (NIH), Rockville, Maryland
# Cellular senescence (CS) is one of the hallmarks of aging and age-related diseases. Senescent cells are characterized by an irreversible growth arrest, an increase in senescence-associated beta-galactosidase (SA-beta-gal) activity and p16INK4a expression, an activation of the DNA damage response pathways, and the emergence of a senescence-associated secretory phenotype (SASP).
# Delta133p53alpha, a human/primate-specific p53 protein isoform, delays or inhibits the induction of CS and SASP in various types of human cells, including progeria-derived fibroblasts, primary normal astrocytes, and CD8+ T lymphocytes. Induction of delta133p53alpha with small molecule compounds may provide therapeutic opportunities for inhibition of senescence/SASP-associated pathologies in progeria syndromes, astrocyte-mediated neuroprotection in neurodegenerative diseases, and possibly prevention and treatment of a wider range of senescence- and aging-associated diseases.
# Here we report the development and validation of a cell-based quantitative high throughput screening (qHTS) assay in 1,536-well format. This qHTS assay uses the NCI-H358 cell line with doxycycline-inducible expression of enhanced green fluorescent protein (eGFP)-tagged delta133p53alpha, which allows efficient and highly quantitative measurement of the protein levels.
# PROTOCOL TABLE (as described by Inglese J, Shamu CE and Guy RK. 2007)
# SEQUENCE No. (e.g., 1, 2, 3, etc.); […] (e.g., Cells, Incubation, Reagent, etc.); VALUE; DESCRIPTION.
# 1; Cells; 4uL; 800 doxycycline treated cells / well in doxycycline-free media, 1536-well black, clear-bottom low base Aurora microplates.
# 2; Compounds; 23 nL; Kalypsis pin tool (Wako) equipped with 1536-well pin heads, 5-azacytidine positive control.
# 3; Incubation; 24 hr; 37C, 5% CO2; 95% relative humidity.
# 4; Aspiration; 1x; BioTek EL406 washer dispenser (Agilent).
# 5; Fixing; 3.5% paraformaldehyde, BioTek EL406 washer dispenser (Agilent).
# 6; Washing; 1x PBS; BioTek EL406 washer dispenser (Agilent).
# 7; Nuclei staining; 1:1000 dilution of Hoechst 33342 (Thermofisher), BioTek EL406 washer dispenser (Agilent).
# 8; Incubation; 20 min; in the dark at room temperature.
# 9; Washing; 2x, 1x PBS (ThermoFisher), BioTek EL406 washer dispenser (Agilent).
# 10; Reagent; 10 uL; 1x PBS per well, sealed with clear adhesive tape.
# 11; Detection; Fluorescence, Acumen eX3 laser scanning cytometer (STP Labtech), GFP filters […].
# NOTES (numbers refer to sequence numbers above).
# 1. NCI-H358 cells expressing eGFP-tagged delta133p53alpha were grown in T75 culture flasks and treated with doxycycline for 24h, at 10 ng/ml for eGFP-D133p53a cells (N-terminal cell) and 100 ng/ml for D133p53a-eGFP cells (C-terminal cells). Cells were trypsinized, counted using a Counted 3 Automated Cell Counter (Thermo Fisher), and diluted to a concentration of 200,000 cells/ml. A Multidrop Combi Reagent Dispenser (ThermoFisher) was used to dispense 800 cells/well in […] of doxycycline-free media, into 1536-well black/clear bottom low base plates (AuroraMicroplates).
# 2. After plating cells, 23 nl of compound library, DMSO vehicle control or positive control (5-azacytidine) were transferred by Pin Tool (Wako). The plate map layout was the same for each plate: (column 1) non-doxycycline treated cells + DMSO vehicle control; (column 2) doxycycline treated cells + DMSO vehicle control baseline; (column 3) doxycycline treated cells + positive control 57.5 uM final concentration 5-azacytidine; (column 4) doxycycline treated cells + serial dilution of 5-azacytidine, 16-point 1:2 titration spanning 1.8 nM to […] final concentration; (columns 5-48) doxycycline treated cells + titration of library compounds.
# 3. Cells were incubated at 37 °C, 5 % CO2, 95% RH with breathable metal lid for 24h.
# 4-10. […] […]
# Chain of Cellular tumor antigen p53 (Homo sapiens) (P04637 whole entry, looked up): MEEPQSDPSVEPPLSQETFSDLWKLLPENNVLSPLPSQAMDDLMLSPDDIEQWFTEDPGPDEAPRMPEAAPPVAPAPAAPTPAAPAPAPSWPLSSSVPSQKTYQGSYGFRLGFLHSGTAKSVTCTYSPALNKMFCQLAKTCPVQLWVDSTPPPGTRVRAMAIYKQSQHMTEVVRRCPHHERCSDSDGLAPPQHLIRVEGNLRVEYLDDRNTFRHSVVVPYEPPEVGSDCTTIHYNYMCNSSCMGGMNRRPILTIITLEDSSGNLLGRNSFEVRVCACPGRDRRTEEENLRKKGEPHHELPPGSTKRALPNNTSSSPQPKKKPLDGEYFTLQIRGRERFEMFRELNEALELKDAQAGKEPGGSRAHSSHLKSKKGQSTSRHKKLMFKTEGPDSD
SMILES,GFP increase (activation),Potency
O=[N+]([O-])c1ccc2nc(N3CCNCC3)ccc2c1,13.1%,
O=C1NCN(c2ccccc2)C12CCN(CC1COc3ccccc3O1)CC2 (stereo not given),1.8%,
COc1ccc2[nH]c3c(c2c1)CCNC3,-0.914%,
NCC(O)c1ccc(O)cc1 (stereo not given),14.4%,
Cn1cnc(CCN)c1,-2.69%,
O=C(N[C@H]1CN2CCC1CC2)c1ccc(Cl)cc1,16.5%,
C#CCOC(=O)C1=CCCN(C)C1,4.58%,
CCN1C[C@@]2(COC)C3[C@@H](OC)C4[C@@H]1C3([C@@H]1C[C@]3(O)[C@H](OC(=O)c5ccccc5)[C@@H]1[C@]4(OC(C)=O)[C@@H](O)[C@@H]3OC)[C@H](OC)C[C@H]2O,-7.11%,
O=S1(=O)N(CCN2CC=C(c3c[nH]c4cc(F)ccc34)CC2)c2cccc3c2N1CCC3,2.62%,
C[C@H](N)Cc1cccc(C(F)(F)F)c1,-5.94%,
NC(=O)c1ccc(OCC(O)CN2CC=C(c3ccc(F)cc3)CC2)cc1 (stereo not given),-1.18%,
CCCCc1ccc(C(=O)O)nc1,-6.11%,
NCCc1ccc(S(=O)(=O)F)cc1,25.5%,
C[C@@H](N)Cc1cnc[nH]1,-6.43%,
C[C@@H]1O[C@H](C[N+](C)(C)C)C[C@H]1O,-6.11%,
OC1CCCCC1N1CCC(c2ccccc2)CC1 (stereo not given),-2.18%,
COc1ccccc1N1CCNCC1,-13.6%,
CCCN(CCC)[C@@H]1CCc2ccc(O)cc2C1,-7.73%,
CC(N)[C@H](O)c1ccc(O)c(O)c1 (stereo not given in full),0.156%,
CC(=O)c1c(O)c(C)c(O)c(Cc2c(O)c3c(c(C(=O)/C=C/c4ccccc4)c2O)OC(C)(C)C=C3)c1O,-8.15%,

SMILES,GFP increase (activation),Potency
COc1cc(C(O)CN)ccc1O (stereo not given),-9.2%,
NN=C(N)N,,inactive
O=P1(N(CCCl)CCCl)NCCCO1 (stereo not given),-2.08%,
COc1ccc(C(=O)N2CCCC2=O)cc1,-0.299%,
C[N+]1(C)CCN(c2ccccc2)CC1,-10%,
C[N+]1(C)C2CCC1CC(OC(=O)c1c[nH]c3ccccc13)C2 (stereo not given),-16.9%,
CC[C@@H](CO)NC(=O)[C@@H]1C=C2c3cccc4c3c(cn4C)C[C@H]2N(C)C1,15.4%,
CCCN1CCC[C@@H]2Cc3nc(N)ncc3C[C@H]21,-1.15%,
NC(CCP(=O)(O)O)C(=O)O (stereo not given),1.98%,
C[N+]1(C)C2CCC1CC(OC(=O)C(CO)c1ccccc1)C2 (stereo not given),,inactive
c1ccc2cc(CC3=NCCN3)ccc2c1,0.2%,
c1ccc(CCCN2CCN(CCOC(c3ccccc3)c3ccccc3)CC2)cc1,2.37%,
CCCN(CCC)[C@H]1CCc2c(F)ccc(O)c2C1,-0.549%,
O=c1[nH]oc2c1CCNC2,-4.89%,
N#CCCN,-1.69%,
NC(C(=O)O)c1cc(=O)[nH]o1 (stereo not given),19.9%,
CCCN1CCC[C@@H](c2cccc(O)c2)C1,-9.98%,
COc1ccc2c(c1OC)C(=O)O[C@H]2[C@@H]1c2cc3c(cc2CCN1C)OCO3,1.83%,
[Cl-].[Cl][Pt].[NH2-].[NH2-].c1ccncc1,3.65%,
O=c1[nH]c2ccccc2n1CCCN1CCC(n2c(=O)[nH]c3cc(Cl)ccc32)CC1,0.805%,
